# HT1080NT lethal = kills 2HG-producing HT-1080-NT fibrosarcoma cells; HT-1080-NT fibrosarcoma viability, CellTiter-Glo ATP luminescence, 48 h; Potency, µM (doses to about 46.1 µM), actives largely listed as cytotoxic; 360,000 compounds, 1.6% hits; AID 686970;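 note: NT is the 2HG producing partner of a matched IDH1 knockdown line; nearly all actives have a fitted effect of over 55% in size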
#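 Read-out is CellTiter-Glo luminescence after 10 minutes at room temperature, following 48 hours' compound treatment of HT-1080-NT cells (750 cells/well, RPMI, 5% FBS, 37 degrees C).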
# KB-V1 cytotox = kills drug-selected multidrug resistant KB-V1 cells; KB-V1 MDR cells viability, CellTiter-Glo, 72 h; Potency, µM (titrated, usually from 46.1 µM), actives largely listed as cytotoxic; 400,000 compounds, 3.4% hits; AID 1347076; note: nearly all actives have a fitted effect of over 60% in size
#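 qHTS viability screen in drug-selected KB-V1 MDR cells: 72 h compound treatment at 37 degrees C, ATP luminescence end point.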
# KB-3-1 tox = KB-3-1 parental cell cytotoxicity; KB-3-1 viability, CellTiter-Glo ATP luminescence, 72 h; Potency, µM (doses to about 46.1 µM), hits mostly cytotoxic; 400,000 compounds, 1.4% hits; AID 1347075; note: nearly all actives have a fitted effect of over 60% in size
#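 Screening of KB-3-1 cells (DMEM, 10% FBS, phenol-red free) ran from lowest to highest compound concentration; after 72 h at 37 °C viability was read luminescently and curves fitted.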
# HT1080 IDH1KD tx = toxicity to HT-1080 IDH1 knockdown cells (counter line) | HT-1080 IDH1 knockdown viability, ATP luminescence, 48 h | AID 686971 | 360,000 compounds, 2% hits | Potency, µM (doses to about 46.1 µM), actives largely listed as cytotoxic
#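 Luminescent ATP read-out (CellTiter-Glo, 10 min at room temperature) after 48 h compound exposure at 37 °C gave viability of IDH1-knockdown HT-1080 cells. Activity was normalised to DMSO and cell-free wells, then fitted as concentration-response curves.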
# Hits are given with their value; - = inactive; ? = inconclusive; . = not tested or not shown; ! = a repeat was not active; [ ] = another dose, or the depositor's remark. Only some compounds are listed: those with a hit (about 5.7% of all), similar ones and a draw of the others. Calls come from the whole dose curve; as a rule, active = well fitted curve in the direction sought with a large enough effect; inconclusive = small, poorly fitted or top-dose-only effect, or another doubt; inactive = no such curve, though single readings can be large; an effect the other way counts as inactive or inconclusive.
SMILES,HT1080NT lethal,KB-V1 cytotox,KB-3-1 tox,HT1080 IDH1KD tx
COc1ccc(S(=O)(=O)N2CCCCC2)cc1NC(=O)Cc1sc(C)nc1-c1ccc(F)cc1,-,?,-,-
OCC1OC(n2ccc3c(SCc4ccccc4)ncnc32)C(O)C1O (stereo unspecified),-,?,?,-
Cc1ccccc1Cn1c(CN2CCC(C(=O)NCc3cccnc3)CC2)cc2ccccc21,.,-,-,.
Cc1cnc2ccc3ccccc3c2c1C,.,-,5.2µM,.
CCCCNC(=O)CCn1c(=O)c2ccccc2n(Cc2ccccc2C#N)c1=O,.,-,-,.
CC(=O)N(Cc1ccc(F)cc1)C1=C(NCc2ccccc2)C(=O)c2ccccc2C1=O,4.5µM,-,?,5µM
O=S(=O)(/N=C(/Nc1cccc2ccccc12)c1ccccc1)c1cccs1,-,-,?,-
O=C(NC(NC1CCS(=O)(=O)C1)C(=O)c1cccs1)c1ccccc1 (stereo unspecified),-,-,-,-
O=C(Nc1ccc(Cl)c([N+](=O)[O-])c1)c1ccc2c(c1)OCCO2,-,13µM,-,-
Cc1ccc(C[n+]2cc(-c3ccc(Cl)cc3)n3c2CCC3)cc1,-,?,6.5µM,-
CCN(c1ccccc1)S(=O)(=O)c1ccc(C(=O)Nc2nnc(C3CC3)o2)cc1,?,7.3µM,?,?
CCCNC(=S)N(Cc1ccccc1)Cc1nc2ccccc2c(=O)[nH]1,-,5.17µM,?,-
Cc1[nH]c2ccccc2c1C1N2CC3(C)CN1CC(C)(C2)C3=O (stereo unspecified),.,-,-,.
CCN1/C(=C/C(C)=C/c2sc3ccccc3[n+]2CC)Sc2ccccc21,10µM,21µM!,0.73µM,1.5µM
CCN1C(=O)C(=O)c2cc(C)ccc21,-,-,?,-
COc1ccccc1C(C)NC(=O)CCC(=O)N1CCN(S(=O)(=O)c2ccc(Cl)cc2)CC1 (stereo unspecified),-,18µM,?,-
O=C1C=CC2(C=C1)O[C@H](Cc1ccccc1)[C@@H](Cc1ccccc1)O2,3.7µM,16µM,?,1.2µM
O=C(Cn1cc(S(=O)(=O)N2CCCC2)c(S(=O)(=O)N2CCCC2)c1)Nc1ccccc1,.,-,?,.
COc1cc(OC)c(N(C)S(=O)(=O)c2cccc(C(=O)OCC(=O)c3c[nH]c4ccccc34)c2)cc1Cl,-,?,-,?
OCCNc1nc(N2CCN(Cc3ccccc3)CC2)nc2ccccc12,-,21µM,-,-
Cc1cccc(N2CCN(c3nc4ccccc4c4nnc(C)n34)CC2)c1C,.,-,?,.
O=C/C=C/c1c(-c2ccccc2)cc2oc3ccccc3cc1-2,-,?,?,21µM
Cc1cc(Br)cc(/C=N/NC(=O)c2ccc3c(c2)OCO3)c1O,?,-,?,16.4µM
COc1ccc(C2C=C(c3ccccc3)Nc3nc(NC(=O)c4cccc([N+](=O)[O-])c4)nn32)cc1 (stereo unspecified),.,-,-,.
CCN(c1cccc(C(F)(F)F)c1)S(=O)(=O)c1ccc2c(c1)CCN2C(=O)C1CC1,-,?,11µM,?
SMILES,HT1080NT lethal,KB-V1 cytotox,KB-3-1 tox,HT1080 IDH1KD tx
COc1ccc(CN(Cc2ccccc2)C(=O)C2CC2)cc1COc1ccc(NC(C)=O)cc1,-,.,.,-
O=C(CCS(=O)(=O)c1cccc2nonc12)N1CCN(c2ccc(F)cc2)CC1,-,23µM,-,-
CCOC(=O)c1[nH]c2c(c1C)C(=O)CC(c1ccc(F)cc1)C2 (stereo unspecified),2.1µM,?,?,2.9µM
CN(C)c1ccc(/C=C/c2ccnc3c([N+](=O)[O-])cccc23)cc1,.,-,?,.
Cc1ccc(C)c(SCC(=O)Nc2cccc(S(=O)(=O)NC3=NCCCCC3)c2)c1,-,?,-,-
O=C(NCCc1ccccc1)C1CCN(c2nc3ccccc3o2)CC1,-,-,-,-
O=[N+]([O-])c1ccc(NC(c2ccccc2)c2ccc3cccnc3c2O)cc1 (stereo unspecified),?,?,4.61µM,?
CC(=O)C1(O)Cc2c(O)c3c(c(O)c2C(OC2CC(N)C(O)C(C)O2)C1)C(=O)c1c(O)cccc1C3=O (stereo unspecified),.,?,0.58µM,.
Cc1ccc(-n2cc(CNCCc3cscn3)c(-c3ccc(F)cc3)n2)cc1,21µM,-,-,21µM
CN(C)c1ccc(C=c2c3ccccc3n3c2c2c([n+]3C)CCCC2)cc1,?,-,?,6.5µM
CCSC(C)CC1CC(=O)CC(=O)C1 (stereo unspecified),-,-,-,-
Cc1cccc(-n2c(SCC(=O)NCc3ccco3)nnc2-c2ccco2)c1,-,?,-,-
N#Cc1cccc(Nc2c3c(nc4ccccc24)CCC3)c1,-,-,-,?
COc1cccc(/C=C/C(=O)NNC(=O)CCN2CCN(Cc3ccccc3)CC2)c1,-,-,23µM,-
COc1ccc(-c2ccc(C(=O)Nc3cc(OC)c(OC)c(OC)c3)c3occc23)c(C)c1,-,6.5µM,?,?
CCc1cccc(CC)c1NC(=O)CN(C)S(=O)(=O)c1ccc2c(c1)n(C)c(=O)c(=O)n2C,.,?,-,.
COc1ccc(-c2c[n+](CC(=O)OC3CC(C)CCC3C(C)C)c3n2CCC3)cc1 (stereo unspecified),18µM,-,-,21µM
O=C(CCS(=O)(=O)c1cc2c3c(c1)CCN3C(=O)CC2)NCc1ccc(F)cc1,.,-,-,.
COc1ccc(-c2cn(-c3ccc(Br)cc3)c3[n+]2CCS3)cc1,-,-,8.2µM,-
CN(C)c1ccc(/C=C/c2ccnc3ccc([N+](=O)[O-])cc23)cc1,.,-,-,.
O=C(O)C1=CC(c2ccc(Br)cc2)n2ncnc2N1 (stereo unspecified),.,?,-,.
CCOC(=O)C1=CCN(S(=O)(=O)c2cccc(Cl)c2)C1c1cccc(F)c1 (stereo unspecified),-,?,-,-
Fc1ccc(C[n+]2csc3ccccc32)cc1,-,-,-,-
O=C(Nc1ccc2snnc2c1)Nc1cccc2ccccc12,?,?,21µM,?
Cc1ccccc1NC(=O)C(=Cc1ccc(C(=O)O)cc1)C(=O)Nc1ccccc1C,6.51µM,?,?,4.61µM
SMILES,HT1080NT lethal,KB-V1 cytotox,KB-3-1 tox,HT1080 IDH1KD tx
C=C(C)CNC(=S)NNC(=O)CCn1c2ccccc2c2ccccc21,-,18µM,?,-
CCc1cccc2c1NC(=O)C21N2CCCC2C(C(=O)c2ccc3ccccc3c2)C12C(=O)Nc1ccccc12 (stereo unspecified),-,?,16µM,-
COc1cccc(S(=O)(=O)Nc2ccc3c(c2)C(=O)N(C)C[C@H](OC)[C@H](C)CN(Cc2ccccc2F)[C@@H](C)CO3)c1,?,15µM,?,?
CCC(Oc1ccccc1)C(=O)Nc1cc(-c2ccccc2F)nn1-c1ccccc1 (stereo unspecified),.,-,-,.
CCCCC1Cc2[nH][nH]c(=O)c2C(c2ccc(Cl)cc2)O1 (stereo unspecified),-,-,-,-
Cc1c(C(=O)NCc2cccc(Cl)c2)sc(=O)n1Cc1cccc(F)c1,?,18.4µM,-,?
